Compound activity deposited in PubChem BioAssay by National Center for Advancing Translational Sciences (NCATS).
Compounds with a hit are over-represented: about 1.4% of the library has one in this group of screens.
Integrin act MD: activators of alpha7 integrin expression for muscular dystrophy. alpha7betagal myoblasts, beta-gal FDG fluorescence, 48 h. Potency, µM (doses to about 38.3 µM), inactives show top-dose activation, most hits filed as activators. 350,000 compounds, 0.064% hits;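 further: potency means the concentration at half of the fitted maximal effect; 100% = response of the positive control SU9516; nearly all actives have a fitted effect of over 60% in size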
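Alpha7betagal+/- myoblasts (passage 13) were plated 16-24 hr, then exposed to compounds (1:260 dilution of DMSO stock) for 48 hours at 37C. After MPER lysis, β-galactosidase reporter activity was read as FDG fluorescence (ex 480/em 540) after 30 minutes.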
BRCA1 expr up: BRCA1 expression activation; MCF7-BRCA1-FFLuc reporter, luminescence, 48 h; response scale: scaled: vehicle 0%, 10 µM genistein 100%; Potency, µM (highest dose often 46.1 µM), without a hit: at the highest dose activation, hits mostly activators; 380,000 compounds, 1.1% hits; AID 624202; further: potency means the concentration at half of the fitted maximal effect; nearly all actives have a fitted effect of over 80% in size
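Compounds are tested at multiple concentrations on MCF7 BRCA1-luciferase reporter cells seeded at 2000 per well; after 48 h, a single luminescence end-point is taken and curves fitted to the normalized data.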
Nrf2 activator: Nrf2 pathway activation; AREc32 ARE-luciferase reporter (MCF7-derived line), luminescence, 24 h; Potency, µM (top dose mostly 46.1 µM), for inactives: at the highest dose activation, hits mostly activators; 410,000 compounds, 0.31% hits; further: potency means the concentration at half of the fitted maximal effect; % of control where 0% means no effect; nearly all actives have a fitted effect of over 65% in size
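AREc32 cells carrying an ARE-driven firefly luciferase reporter were seeded at 1000 cells/well in OPTI-MEM with 5% FBS, then exposed to compound for 24 hr at 37 deg C. Luminescence was read with Steady-Glo after 30 min at RT.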
N370S GC: inhibits or activates N370S mutant glucocerebrosidase; P04062; N370S GC spleen homogenate, 4MU-glucoside fluorescence; Potency, µM (top dose mostly 59.4 µM), for inactives: top-dose activity change, negative = inhibition, usual class: inhibitors; 330,000 compounds, 0.092% hits;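 further: potency means the concentration at half of the fitted maximal effect; 0% = full enzyme activity and -100% = no enzyme basal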
IL2 activator: activators of IL-2 | IL-2 activation reporter assay, cell-based qHTS; stimulated with anti-CD3/CD4/CD28 beads; in transgenic mouse T cells | activation, % (series mostly up to about 46 µM) | AID 652025 | 360,000 compounds, 0.065% hits; in the data active means activation above about 50%; inconclusive means mostly about 30% to 49%; further: 0% is about no effect
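Unstimulated transgenic mouse T cells, 750 per well, received compound and, after 60 minutes, anti-CD3/anti-CD4 bead plus anti-CD28 stimulation. EGFP and DsRed were quantified after 18 hours.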
Chronic BCR inh: chronic active BCR signaling inhibition | ABC-DLBCL IkBa-CBG/CBR reporter, luminescence ratio, 4 h | Potency, µM (top dose mostly 46.1 µM), without a hit: at the highest dose activity change, negative = inhibition, usual class: inhibitors | 340,000 compounds, 0.05% hits | AID 493014; active means well fitted inhibition curve with a large enough effect in the signal ratio, with a control signal flat, not every such curve was filed as active; inconclusive means small, poorly fitted or top-dose-only effect, or effect the other way, or a change in a side signal; the % refers to the signal ratio;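 further: potency means the concentration at half of the fitted maximal effect; plate controls were basal doxycycline-induced cells for no effect and cells given 10 µM MG132 for full effect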
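TMD8 ABC-DLBCL cells carrying doxycycline-inducible green luciferase fused to IkappaBalpha plus unfused red luciferase were exposed to compounds (up to 46 uM) for 4 hrs at 37C. Activity came from the overlap-corrected green/red luminescence ratio.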
Active calls of the source: *; u = inconclusive; x = no result shown; [ ] = remark or other dose. Unless noted, the call rests on the fitted dose curve; in most records, active means well fitted curve in the direction sought with a large enough effect; inconclusive means small, poorly fitted or top-dose-only effect, or another doubt; inactive means no such curve, though single readings can be large; an effect the other way counts as inactive or inconclusive.

SMILES	Integrin act MD	BRCA1 expr up	Nrf2 activator	N370S GC	IL2 activator	Chronic BCR inh
Cc1cc2c(nn1)CCc1nonc1-2	-6%	0%	0%	1%	1	-2%
CCSC(=O)N1CCN(/[N+]([O-])=N/Oc2ccc([N+](=O)[O-])cc2[N+](=O)[O-])CC1	x	-23%	x	x	x	x
Cn1c2ccccc2c2ncn(CCC3=CCCCC3)c(=O)c21	3%	10µM*	11%	11%	-1	u
CCc1sc(-c2cc3ccccc3oc2=O)nc1-c1ccc(C)cc1	x	-3%	x	x	x	x
c1coc(-c2ccnc3nc(-n4cccc4)nn23)c1	-16%	-52%	7.9µM*	20%	0	-15%
CCc1ccccc1NC(=O)Nc1nnc(N(CC)c2ccccc2)s1	x	x	0%	x	x	x
O=c1c2sccc2nc(SCc2cc(=O)n3cc(Br)ccc3n2)n1Cc1ccccn1	-18%	6.3µM*	0%	14%	3	-30%
O=C(NC(=O)c1ccc(F)cc1F)Nc1ccc(Cl)cc1	29%	2.8µM*	0%	-5%	-1	u
O=C(Nc1ccc(NC(=O)C2CC2)cn1)c1ccccc1	3%	u	-1%	-1%	0	u
CCS(=O)(=O)N1Cc2ccccc2CC1C(=O)Nc1ccc(C)cc1 (centres undefined)	6%	-2%[1.84 µM]	-1%	1%	2	-9%
O=S(=O)(/N=C(/Sc1ccccc1)c1ccccc1)c1ccc(Cl)cc1	x	0%	x	x	x	x
O=C(CNC(=S)NC(=O)c1ccccc1Br)c1ccccc1	26%	-11%	2.2µM*	11%	-5	u
COc1ccc(/C=N/Nc2ccc([N+](=O)[O-])cc2)cc1O	-45%	8.9µM*	10%	-16%	0	u
Cn1c(SCc2ccccc2)nnc1-c1ccc2c(c1)OCO2	-13%	6.3µM*	2%	6%	-1	-13%
Clc1ccc(-c2nc3ccccn3c2CN2CCOCC2)cc1	13%	-33%	4%	-11%	-3	13%
O=C(CC(C(=O)O)n1ccnc1)c1ccc(Cl)cc1 (centres undefined)	x	-15%	x	x	x	x
O=C(COc1ccccc1)N1CCc2ccccc21	15%	100%	5%	2%	-4	-13%
COc1ccc(/[N+]([O-])=C/c2ccco2)cc1	7%	8.9µM*	2%	x	2	1%
O=C(NCCCc1ccccc1)c1ccc([N+](=O)[O-])cc1Cl	1%	10µM*	0%	-4%	-2	-14%
O=C(NCCc1ccccc1)c1ccc(-c2cccnc2)c2ccoc12	x	7.1µM*	0%[9.22 µM]	x	0	x
Cc1ccc(C(=O)Nc2ccc(N3CCOCC3)cc2)cc1	15%	8.9µM*	0%	3%	-2	-14%
O=C(Nc1ccc2c(c1)OCCO2)c1cnc2n(c1=O)CCS2	-2%	7.1µM*	0%	20%	1	u
CC(C)C[C@H]1CN([C@@H](CC(C)C)CN2CCC[C@H]2CN2C(=O)C(=O)NC[C@@H]2Cc2ccc(O)cc2)C(=O)C(=O)N1CC1CCCCCC1	x	-31%	-2%	x	0	x
C#CCOCCOCCOCCNc1nc(N2CCN(C(=O)CCCCCCCCCCNC(=O)[C@H](CCCCN)n3cc(C[C@@H](C)CC)nn3)CC2)nc(N2CCN(C(=O)CCCCCCCCCCNC(=O)[C@H](CCCN=C(N)N)n3cc(C[C@@H](C)CC)nn3)CC2)n1	-45%	-19%	-4%	6.3µM*	-1	u
Cc1cc(C)nc(N/N=C/c2ccccc2)n1	18%	93%	0%	4%	-4	u
SMILES	Integrin act MD	BRCA1 expr up	Nrf2 activator	N370S GC	IL2 activator	Chronic BCR inh
CC(=O)c1cccc(NC(=O)N2CCc3ccccc3C2)c1	7%	8.9µM*	3%	-19%	0	-3%
c1ccc(Nc2nc(-c3ccncc3)nc3ccccc23)cc1	9%	-5%	4%	-9%	1	-7%
CCCSc1nc(-c2ccccc2)cc(C(F)(F)F)c1C#N	-10%[7.66 µM]	-53%	11µM*	12%	-1	u
CCOC(=O)c1cnn(-c2ccc(C)cc2)c1N	0%	11µM*	0%	-8%	3	u
O=C(NCCc1ccccc1)C1CCC(=O)N1C1CCCC1 (centres undefined)	10µM*	-5%	-1%	-7%	-4	4%
O=C(COC(=O)CNC(=O)C1CCCCC1)NC1CC1	x	0%	x	x	x	x
Cc1ccc2c(Cl)c(C(=O)NC3CC3)sc2c1	10%	2.8µM*	-1%	0%	-5	u
